# Reference: PubChem BioAssay
# A number with no mark means an inactive call. The rule behind the calls is not given here.
# Biological target: Pantothenate synthetase (Mycobacterium tuberculosis (strain ATCC 25618 / H37Rv)) (UniProt P9WIL5)
# Test: Coupled enzyme confirmation of inhibitors against recombinant Mtb PanC (AID 375);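 note: 0% = full reaction with vehicle and 100% = no enzyme background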
# Settings: coupled enzyme assay; at 10 µM, active compounds read high
# Chain of Pantothenate synthetase (Mycobacterium tuberculosis (strain ATCC 25618 / H37Rv)) (P9WIL5 whole entry, looked up): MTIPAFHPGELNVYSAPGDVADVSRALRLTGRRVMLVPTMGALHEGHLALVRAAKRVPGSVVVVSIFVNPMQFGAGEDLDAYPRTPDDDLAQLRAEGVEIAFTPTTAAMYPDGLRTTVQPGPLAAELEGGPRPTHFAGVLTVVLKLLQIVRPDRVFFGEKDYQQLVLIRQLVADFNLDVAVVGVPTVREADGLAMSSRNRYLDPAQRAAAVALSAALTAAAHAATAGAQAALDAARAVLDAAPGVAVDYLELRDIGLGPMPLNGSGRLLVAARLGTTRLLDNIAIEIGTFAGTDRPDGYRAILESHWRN
row,Compound,inhibition
1,COC(=O)c1ccc(CSc2nc3ccccc3s2)o1,0%
2,Cc1cccc(NC(=O)c2cc(NC(=O)c3ccco3)ccc2N2CCCCC2)c1,2%
3,CCC(=O)N1CCN=C1SCc1ccc(Cl)cc1,0%
4,Cc1nnc(SCC(=O)Nc2nccs2)s1,0%
5,Cc1cc(C)n(S(=O)(=O)Cc2ccccc2)n1,0%
6,CCOC(=O)Cc1csc(/C(=N/O)C(N)=O)n1,3%
7,Brc1ccccc1-c1nc(-c2ccccc2)no1,0%
8,O=C(NCCc1cccc(Cl)c1)c1cccnc1,12%
9,COC(=O)[C@@H](N)Cc1ccc(O)cc1,0%
10,CCCCNC(=O)c1nnn(-c2ccccc2)c1N,0%
11,COc1cc(Cn2c(C(=O)O)cc3sccc32)cc(OC)c1OC,0%
12,CCOC(=O)/C=C1\CC(=O)Nc2nonc2N1,4%
13,O=C(NCCC1=CCCCC1)c1cc2c(s1)CS(=O)(=O)C2,1%
14,COc1ccc(S(=O)(=O)N(CC(=O)N2CCN(c3ccccc3OC)CC2)c2ccccc2)cc1,0%
15,c1ccc2c(-c3nc(-c4ccncc4)no3)cccc2c1,0%
16,CN(CC(=O)Nc1sccc1C#N)C1CCCCC1,0%
17,COc1cc2c(cc1OC)C(c1cccnc1)CC(=O)N2 (stereo not drawn),5%
18,Cc1c(NC(=O)C(C)OC(=O)C(NC(=O)c2ccco2)C(C)C)c(=O)n(-c2ccccc2)n1C (stereo not drawn),8%
19,CCCn1cc(SCC(N)=O)c2ccccc21,0%
20,Cc1nc2ccccc2c2oc(C(=O)NCC3COc4ccccc4O3)cc12 (stereo not drawn),0%
21,CCOC(=O)/C=C1\SCC(=O)N1Cc1nnc(-c2ccccc2Br)o1,0%
22,CCOC(=O)c1cnc(-n2nc(C)cc2C)nc1Nc1ccc(N(C)C)cc1,8%
23,CCOC(=O)c1ccc(NC(=O)CSc2nnc(COc3ccccc3)n2C)cc1,0%
